Test results from PubChem BioAssay (NCI).
Values joined by “and” are separate entries in the source; they are usually repeats but may differ in a detail not shown here. Equal values may be shown once. The panel holds about 83,000 compounds, 20% with a hit somewhere; the sample as a whole holds those more often.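 Assay: single dose, 48 h. Readout: percent growth (0 = no net growth; negative = cell death). Active: <10.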 Active and inactive are the calls of the source.

Key:
Experiment in all cases: NCI-60 one-dose screen, 48 h (100 = growth as untreated, 0 = no growth, -100 = all killed)
DU-145 prostate = tested on: DU-145 prostate
K-562 leukemia = tested on: K-562 leukemia
MALME-3M melanoma = tested on: MALME-3M melanoma
MDA-MB-231 breast = tested on: MDA-MB-231 breast
RXF 393 renal = tested on: RXF 393 renal
SF-268 CNS = tested on: SF-268 CNS
SF-295 CNS = tested on: SF-295 CNS
SF-539 CNS = tested on: SF-539 CNS
UACC-257 melanoma = tested on: UACC-257 melanoma
M14 melanoma = tested on: M14 melanoma

Measured: growth

COc1ccc2c(c1)[nH]c1c(/C=C/c3ccccc3)nccc12
inactive: DU-145 prostate; 10 µM 103% | K-562 leukemia; 10 µM 36.1% | MALME-3M melanoma; 10 µM 69.2% | MDA-MB-231 breast; 10 µM 73.7% | RXF 393 renal; 10 µM 69.5% | SF-268 CNS; 10 µM 85.5% | SF-295 CNS; 10 µM 59.2% | SF-539 CNS; 10 µM 52.1% | UACC-257 melanoma; 10 µM 71.8% | M14 melanoma; 10 µM unless noted 71.4%

CC[C@@]1(OC(=O)CN(C)C)C(=O)OCc2c1cc1n(c2=O)Cc2cc3c(N)cccc3nc2-1
active: DU-145 prostate; 10 µM 4.87% | K-562 leukemia; 10 µM 9.06% | MALME-3M melanoma; 10 µM -23.9% | RXF 393 renal; 10 µM -23.4% | SF-268 CNS; 10 µM 8.15% | SF-295 CNS; 10 µM -7.04% | SF-539 CNS; 10 µM -30.9% | UACC-257 melanoma; 10 µM -35.4% | M14 melanoma; 10 µM unless noted -40.1%
inactive: MDA-MB-231 breast; 10 µM 27.7%

O=C1c2cccc3cc([N+](=O)[O-])cc(c23)C(=O)N1CCN1CCCC1
inactive: MDA-MB-231 breast; 10 µM 20.6% | SF-295 CNS; 10 µM 11%
active: DU-145 prostate; 10 µM -30.9% | K-562 leukemia; 10 µM -10.2% | MALME-3M melanoma; 10 µM -26.4% | RXF 393 renal; 10 µM -43% | SF-268 CNS; 10 µM 0.438% | SF-539 CNS; 10 µM -20.7% | UACC-257 melanoma; 10 µM 3.14% | M14 melanoma; 10 µM unless noted 0.262%

COc1ccc2oc(-c3ccc(Cl)cc3)c(N3CCN(C)CC3)c2c1
inactive: DU-145 prostate; 10 µM 24.3% | MALME-3M melanoma; 10 µM 121% | RXF 393 renal; 10 µM 28% | SF-268 CNS; 10 µM 37.2% | UACC-257 melanoma; 10 µM 22%
active: K-562 leukemia; 10 µM -24.7% | MDA-MB-231 breast; 10 µM 0.119% | SF-295 CNS; 10 µM -54.5% | SF-539 CNS; 10 µM -6.28% | M14 melanoma; 10 µM unless noted -66%

N#C/C(=C/N1C(=O)/C(=C/c2ccc([N+](=O)[O-])cc2)SC1=S)c1nc2ccccc2s1
inactive: DU-145 prostate; 10 µM 104% | K-562 leukemia; 10 µM 77.5% | MALME-3M melanoma; 10 µM 111% | MDA-MB-231 breast; 10 µM 73.6% | RXF 393 renal; 10 µM 96.8% | SF-268 CNS; 10 µM 95% | SF-295 CNS; 10 µM 86.8% | SF-539 CNS; 10 µM 91.9% | UACC-257 melanoma; 10 µM 96.5% | M14 melanoma; 10 µM unless noted 94.6%

CN(C)c1ccc(/C=C/c2ccnc3ccccc23)cc1N
inactive: DU-145 prostate; 10 µM 83.5% | K-562 leukemia; 10 µM 31.1% | MALME-3M melanoma; 10 µM 68% | MDA-MB-231 breast; 10 µM 46.1% | RXF 393 renal; 10 µM 80.9% | SF-268 CNS; 10 µM 87.4% | SF-295 CNS; 10 µM 74.8% | SF-539 CNS; 10 µM 76.9% | UACC-257 melanoma; 10 µM 58.7% | M14 melanoma; 10 µM unless noted 73.9%

CC(=O)O[C@H]1C(=O)[C@@]2(C)[C@H]([C@H](OC(=O)c3ccccc3)[C@]3(O)C[C@H](OC(=O)[C@H](O)[C@@H](NC(=O)c4ccccc4)c4ccccc4)C(C)=C1C3(C)C)[C@]1(OC(C)=O)CO[C@@H]1C[C@@H]2O
29.1% (inactive) and 5.06% (active): MDA-MB-231 breast; 10 µM
inactive: K-562 leukemia; 0.01 µM 10.7% | MALME-3M melanoma; 0.01 µM 52.3% | MALME-3M melanoma; 2.5 µM 51.7% | MALME-3M melanoma; 5 µM 61.6% | MALME-3M melanoma; 10 µM 52.5% and 62.6% | MDA-MB-231 breast; 0.01 µM 49.4% | SF-268 CNS; 0.01 µM 42.1% | SF-268 CNS; 2.5 µM 27.2% | SF-268 CNS; 5 µM 29.5% | SF-268 CNS; 10 µM 37.1% and 36.3% | SF-295 CNS; 0.01 µM 55.9% | UACC-257 melanoma; 0.01 µM 14.6% | UACC-257 melanoma; 2.5 µM 48.7% | UACC-257 melanoma; 5 µM 59.6% | UACC-257 melanoma; 10 µM 26.9% and 65% | M14 melanoma; 5 µM 19.5% | M14 melanoma; 10 µM 24.9% and 24.5%
active: DU-145 prostate; 0.01 µM -35.7% | DU-145 prostate; 2.5 µM -5.74% | DU-145 prostate; 5 µM -7.54% | DU-145 prostate; 10 µM -49.5% and -4.6% | K-562 leukemia; 2.5 µM 5.83% | K-562 leukemia; 5 µM 6.14% | K-562 leukemia; 10 µM -6.92% and 5.96% | MDA-MB-231 breast; 2.5 µM -6.11% | MDA-MB-231 breast; 5 µM 2.87% | RXF 393 renal; 0.01 µM 1.22% | RXF 393 renal; 2.5 µM -29.4% | RXF 393 renal; 5 µM -25.8% | SF-295 CNS; 2.5 µM 2.61% | SF-295 CNS; 5 µM 3.25% | SF-295 CNS; 10 µM 9.92% and 1.83% | SF-539 CNS; 0.01 µM -15.1% | SF-539 CNS; 2.5 µM -28.7% | SF-539 CNS; 5 µM -33.8% | SF-539 CNS; 10 µM -14.3% and -16.1% | M14 melanoma; 2.5 µM -1.65%
28.9% (inactive) and -25.2% (active): RXF 393 renal; 10 µM

O=S(=O)(c1cc(Cl)ccc1O)c1cc(Cl)ccc1O
inactive: DU-145 prostate; 10 µM 100% | K-562 leukemia; 10 µM 62.1% | MALME-3M melanoma; 10 µM 95.7% | MDA-MB-231 breast; 10 µM 95.4% | RXF 393 renal; 10 µM 102% | SF-268 CNS; 10 µM 88.2% | SF-295 CNS; 10 µM 85.2% | SF-539 CNS; 10 µM 86.6% | UACC-257 melanoma; 10 µM 35.1% | M14 melanoma; 10 µM unless noted 75.8%
